Sampled rows, rich in hits. Any-hit rate of the full collection: about 19%.
IL-1B inflam inh: qHTS for Inhibitors of Inflammasome Signaling: IL-1-beta AlphaLISA Primary Screen. AID 743279, 2014. activity change, % at 57.5 µM. THP-1 LPS/ATP IL-1B secretion, AlphaLISA, 16 h; active compounds read low. 360,000 tested, 4.7% active; in the data active means activity change below about -50%; inconclusive means mostly about -30% to -49%
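Secreted IL-1B measured by AlphaLISA bead assay after 16 h compound exposure of THP-1 cells; compounds (final up to 57.5 uM) added 1 h before LPS (250 ng/mL) and ATP (1.25 mM) stimulation; lower signal means less secretion.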
TDP1 cell noCPT: qHTS for Inhibitors of human tyrosyl-DNA phosphodiesterase 1 (TDP1): qHTS in cells in absence of CPT; DT40 Tdp1-/- hTDP1 cells, no CPT, ATP luminescence, 48 h; Potency, µM (titrated, usually from 46.2 µM), hits mostly inhibitors; 420,000 tested, 15% active; AID 686978, 2013; further: nearly all actives have a fitted effect of over 55% in size
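Seeded 400 DT40-hTDP1 cells/well (vehicle DMSO, no 20 nM CPT); pinned compounds; ≥48 hr at 37 °C; CellTiter-Glo luminescence as viability measure.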
ELG1 repair inh: qHTS screen for small molecules that inhibit ELG1-dependent DNA repair in human embryonic kidney (HEK293T) cells expressing luciferase-tagged ELG1; HEK293T ELG1-luciferase reporter, luminescence, 16 h; DNA damage induced by 5-fluorouridine; Potency, µM (series often up to 46.1 µM), most hits filed as inhibitors; 330,000 tested, 2.3% active; AID 504467, 2011; further: nearly all actives have a fitted effect of over 55% in size
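In this reporter screen, reduction of luminescence relative to DMSO vehicle indicated activity. Compounds and 5-fluorouridine were added together to 2,000 cells per well, incubated for 16 hr at 37 °C, then developed with ONE-Glo.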
HT1080 IDH1KD tx: qHTS for induction of synthetic lethality in tumor cells producing 2HG: qHTS for the HT-1080-IDH1KD cell line; HT-1080 IDH1 knockdown viability, ATP luminescence, 48 h; 360,000 tested, 2% active; Potency, µM (titrated, usually from 46.1 µM), most hits filed as cytotoxic; AID 686971, 2013
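Knockdown cells (IDH1KD HT-1080) received compounds 2 h after plating at 750 cells/well and were kept 48 h at 37 °C in 5% FBS RPMI. A CellTiter-Glo luminescence read gave % activity for curve fitting.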
DT40 TDP1 CPT: qHTS for Inhibitors of human tyrosyl-DNA phosphodiesterase 1 (TDP1): qHTS in cells in presence of CPT | AID 686979, 2013 | chicken DT40 Tdp1-/-;hTDP1 cells + 20 nM CPT, ATP luminescence, 48 h | 420,000 tested, 12% active | Potency, µM (titrated, usually from 46.2 µM), most hits filed as inhibitors; further: nearly all actives have a fitted effect of over 55% in size
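Cell growth measured by CellTiter-Glo luminescence after a minimum 48 h, 37 C compound exposure with 20 nM CPT in Tdp1-knockout DT40 cells stably expressing hTDP1, seeded 400/well; qHTS titration format.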
HT1080NT lethal: qHTS for induction of synthetic lethality in tumor cells producing 2HG: qHTS for the HT-1080-NT fibrosarcoma cell line | HT-1080-NT fibrosarcoma viability, CellTiter-Glo ATP luminescence, 48 h | Potency, µM (titrated, usually from 46.1 µM), hits mostly cytotoxic | 360,000 tested, 1.6% active | AID 686970, 2013;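 further: NT is the 2HG producing partner of a matched IDH1 knockdown line; nearly all actives have a fitted effect of over 55% in size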
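Fibrosarcoma NT cells, 750 per well in 5% FBS RPMI, were exposed to compound for 48 hours. Viability: CellTiter-Glo luminescence.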
Large screens that a line does not name were inactive. Unless noted, the call rests on the fitted dose curve; in most records, active means well fitted curve in the direction sought with a large enough effect; inconclusive means small, poorly fitted or top-dose-only effect, or another doubt; inactive means no such curve, though single readings can be large; an effect the other way counts as inactive or inconclusive.

O=C1NC(=O)C2C1C(c1cccs1)NN2Cc1ccccc1 (stereo not drawn)	TDP1 cell noCPT 29µM, DT40 TDP1 CPT 29µM
CC(C)Oc1cc(C(=O)N2CCC(N3CCCCC3)CC2)ccc1Nc1nnc(Cl)c(Nc2ccccc2S(C)(=O)=O)n1	TDP1 cell noCPT inconclusive, DT40 TDP1 CPT inconclusive (no result: ELG1 repair inh)
COC(=O)C1=C(N)N(c2ccccc2C(F)(F)F)C2=C(C(=O)CCC2)C1c1ccc2c(c1)OCO2 (stereo not drawn)	TDP1 cell noCPT inconclusive, DT40 TDP1 CPT 23µM
COCCNC(=S)N/N=C(\C)c1ccc(Cl)s1	IL-1B inflam inh -96, TDP1 cell noCPT 21µM, DT40 TDP1 CPT inconclusive, HT1080NT lethal inconclusive
CC(C)OCCCNC1=C(Cl)C(=O)c2ccccc2C1=O	TDP1 cell noCPT inconclusive, HT1080 IDH1KD tx inconclusive, DT40 TDP1 CPT inconclusive (no result: IL-1B inflam inh)
CC(/C=C/c1ccccc1)=N/NC(=O)c1nc2nc(C)cc(C)n2n1	TDP1 cell noCPT inconclusive
COc1ccccc1OCc1cc(C(=O)N2CC3C[C@@H]4CC2C[C@H](C3)C4)no1	TDP1 cell noCPT 13µM, ELG1 repair inh inconclusive, DT40 TDP1 CPT 12µM
O=C(COC(=O)c1ccncc1)Nc1cc(Cl)c(Cl)cc1Cl	none (no result: IL-1B inflam inh, TDP1 cell noCPT, HT1080 IDH1KD tx, DT40 TDP1 CPT, HT1080NT lethal)
CCc1ccc(NC(=O)N2CCC(N3CCN(Cc4ccc(C)cc4)C(=O)C3=O)CC2)cc1	none (no result: IL-1B inflam inh, ELG1 repair inh, HT1080 IDH1KD tx, HT1080NT lethal)
CC1(C)C(=O)Nc2ccccc2N1C(=O)COc1ccc(C#N)cc1	none
O=[N+]([O-])c1ccc(N2CCN(S(=O)(=O)c3ccc(Cl)cc3)CC2)cc1NCC1CCCO1 (stereo not drawn)	none
CCc1nnc(NC(=O)c2ncc(Cl)c(Cl)c2Cl)s1	none
COc1ccc(S(=O)(=O)NCCc2ccc(F)cc2)cc1	none
CSc1cccc(NS(=O)(=O)c2ccc3[nH]cc(C(=O)N4CCCC4)c(=O)c3c2)c1	none (no result: IL-1B inflam inh, ELG1 repair inh, HT1080 IDH1KD tx, HT1080NT lethal)
C[C@H]1C(=O)N(C)CCN1Cc1cn(C)nc1-c1ccc(Oc2ccccc2)cc1	TDP1 cell noCPT inconclusive, ELG1 repair inh inconclusive, DT40 TDP1 CPT inconclusive
COC(=O)c1c(N2C(=O)[C@H]3[C@@H](C2=O)[C@]2(C(=O)Nc4ccc(C)cc42)N2CCC[C@@H]32)sc(C)c1C	ELG1 repair inh 8.2µM (no result: IL-1B inflam inh, TDP1 cell noCPT, HT1080 IDH1KD tx, DT40 TDP1 CPT, HT1080NT lethal)
COc1ccc([C@H]2CC(=O)C=C(c3ccc(C)c4ccccc34)C2)cc1	ELG1 repair inh inconclusive, DT40 TDP1 CPT inconclusive
O=[N+]([O-])c1cccc(NNS(=O)(=O)c2ccccc2F)c1	TDP1 cell noCPT inconclusive, ELG1 repair inh inconclusive, HT1080 IDH1KD tx 5.8µM, DT40 TDP1 CPT inconclusive, HT1080NT lethal inconclusive
CS(=O)(=O)c1ccc(-c2cccc3c2OC(CNC(=O)c2cc(C4CC4)[nH]n2)C3)cc1 (stereo not drawn)	TDP1 cell noCPT inconclusive (no result: IL-1B inflam inh, ELG1 repair inh, HT1080 IDH1KD tx, HT1080NT lethal)
COCCNC(=O)C1(C)CCCN(C(=O)c2cccnc2SC)C1 (stereo not drawn)	none (no result: ELG1 repair inh)
CC(=O)Nc1ccc(S(=O)(=O)N(C)C2CCN(C)CC2)cc1	none
OC(c1cc(-c2ccc(Cl)cc2)nc2ccccc12)C1CCCCN1 (stereo not drawn)	IL-1B inflam inh -78, TDP1 cell noCPT 26µM, ELG1 repair inh inconclusive, DT40 TDP1 CPT 23µM, HT1080NT lethal inconclusive

High-throughput results as filed in PubChem BioAssay.
